Active and inactive are the calls of the source.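 The calls were made as follows, unless noted: active = thallium flux through the channel raised or lowered by more than 3 SD from vehicle-only wells, actives on both sides; inactive = the rest.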
How the values were obtained:
[1] = P. berghei load reduction in hepatocytes – cell-based, HepG2, luciferase luminescence, HepG2 viability, primary screen (AID 624349; in the data active = parasite load remaining mostly below about 12%, no sharp cut-off; inactive = mostly above about 10%;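 also: 100% = mean of DMSO negative control wells on the same plate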); conditions: P. berghei liver stage in HepG2, luciferase luminescence, concentration not given here; parasite load remaining: stronger effect = lower value; viability: measured here: HepG2 viability without parasites
[2] = signal quenchers or enhancers, Cy5 substrate/SSB – biochemical, NIH Clinical Collection, E. coli SSB, artefact control for HCV NS3 helicase inhibitor project (AID 743268; call rule not given here); conditions: Cy5-oligo bound E. coli SSB, fluorescence interference
[3] = tested on: Hepatitis C virus NS3 helicase; test: blockers of NS3h binding to DNA – biochemical, fluorescence polarization, NIH Clinical Collection, primary screen (AID 743270; call rule not given here); conditions: NS3 helicase binding to Cy5-dT15 DNA, stronger effect = higher value, concentration not given here
[4] = target: Single-stranded DNA-binding protein (Escherichia coli (strain K12)) (UniProt P0AGE0); test: SSB-ssDNA binding inhibitors – biochemical, fluorescence polarization, NIH Clinical Collection, counter-screen for HCV NS3 helicase inhibitor project (AID 743271; in the data active = inhibition above about 28%); conditions: E. coli SSB-DNA binding, stronger effect = higher value, concentration not given here
[5] = compounds distorting NS3 helicase fluorescence signal – biochemical, NIH Clinical Collection, artefact control for HCV NS3 helicase inhibitor project (AID 743272; call rule not given here;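 also: HCV NS3 helicase with a Cy5 labelled single stranded DNA probe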); conditions: fluorescence interference counterscreen, HCV NS3 helicase assay; stronger effect = lower value
[6] = tested on: Neuropilin-2 / VEGF-C interaction (human); test: small molecules blocking Neuropilin-2/VEGF-C interaction – biochemical, microplate binding format, z-score (AID 743281; call rule not given here); conditions: microplate NRP2/VEGF-C binding assay; stronger effect = lower value
F380Y = test: BK channel mutant inhibitors and activators – cell-based, U2OS BacMam, thallium flux, beta subunits, selectivity assay, profiling panel (AID 1259406); conditions: U2OS BacMam BK variants, at 30 µM;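 also: initial slope of Thallos dye fluorescence rise after thallium is added; log ratio against the mean of 0.3% DMSO vehicle wells on the same plate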
F380Y/beta1 = test: as above; conditions: U2OS BacMam BK variants, at 30 µM
F380Y/beta2Delta = test: as above; conditions: U2OS BacMam BK variants, at 30 µM
F380Y/beta4 = test: as above; conditions: U2OS BacMam BK variants, at 30 µM
[7] = target: Calcium-activated potassium channel subunit alpha-1 (Homo sapiens) + Leucine-rich repeat-containing protein 26 (Homo sapiens) (UniProt Q12791+Q2I0M4); test: as above; conditions: U2OS BacMam BK variants, F380Y/Slo1WT/gamma1, at 30 µM
R275C = test: as above; conditions: U2OS BacMam BK variants, at 30 µM
R275C/beta1 = test: as above; conditions: U2OS BacMam BK variants, at 30 µM
R275C/beta2Delta = test: as above; conditions: U2OS BacMam BK variants, at 30 µM
R275C/beta4 = test: as above; conditions: U2OS BacMam BK variants, at 30 µM
R275C/Slo1WT/beta2 = test: as above; conditions: U2OS BacMam BK variants, at 30 µM
[8] = modulation of C. elegans fzo-1 (AID 1259413; call rule not given here;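 also: fzo-1 mutant C. elegans worms in liquid wells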); conditions: C. elegans fzo-1 modulator screen, mean read-out; stronger effect = higher value

Sequence of Calcium-activated potassium channel subunit alpha-1 (Homo sapiens) + Leucine-rich repeat-containing protein 26 (Homo sapiens) (Q2I0M4 whole entry, looked up, one chain of several): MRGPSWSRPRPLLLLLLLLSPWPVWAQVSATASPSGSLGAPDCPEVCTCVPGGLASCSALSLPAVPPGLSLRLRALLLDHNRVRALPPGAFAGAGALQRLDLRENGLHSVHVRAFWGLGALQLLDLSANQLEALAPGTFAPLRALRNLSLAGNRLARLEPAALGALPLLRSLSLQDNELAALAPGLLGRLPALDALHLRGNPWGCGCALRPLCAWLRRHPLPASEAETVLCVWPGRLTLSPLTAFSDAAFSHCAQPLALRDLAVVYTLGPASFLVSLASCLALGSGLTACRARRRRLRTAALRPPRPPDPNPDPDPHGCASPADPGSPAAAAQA

SMILES | parasite load remaining [1] | viability [1] [%] | fluorescence ratio [2] | inhibition [3] | inhibition [4] | fluorescence ratio [5] | z-score [6] | log fold change Tl+ flux (F380Y) | log fold change Tl+ flux (F380Y/beta1) | log fold change Tl+ flux (F380Y/beta2Delta) | log fold change Tl+ flux (F380Y/beta4) | log fold change Tl+ flux [7] | log fold change Tl+ flux (R275C) | log fold change Tl+ flux (R275C/beta1) | log fold change Tl+ flux (R275C/beta2Delta) | log fold change Tl+ flux (R275C/beta4) | log fold change Tl+ flux (R275C/Slo1WT/beta2) | mean signal [8]
CC(C)CC(NC(=O)C(COC(C)(C)C)NC(=O)C(Cc1ccc(O)cc1)NC(=O)C(CO)NC(=O)C(Cc1c[nH]c2ccccc12)NC(=O)C(Cc1cnc[nH]1)NC(=O)C1CCC(=O)N1)C(=O)N[C@@H](CCCN=C(N)N)C(=O)N1CCCC1C(=O)NNC(N)=O (some centres not stated) | 82.9% (inactive) | 90.6 | 0.89 (inactive) | -0.22% (inactive) | 7.48% (inactive) | 0.87 (inactive) | -0.441 (inactive) | -0.0277 (inactive) | 0.02 (inactive) | -0.0184 (inactive) | 0.00509 (inactive) | -0.0112 (inactive) | -0.0448 (inactive) | 0.00576 (inactive) | -0.00625 (inactive) | -0.0787 (inactive) | 0.0919 (active) | 
CC12C=CC(=O)C=C1CC[C@@H]1[C@@H]2C(=O)CC2(C)[C@H]1CC[C@]2(O)C(=O)CO (some centres not stated) |  |  |  |  |  |  |  |  |  |  |  |  |  |  |  |  |  | 237 (inactive)
C[C@]12C=CC(=O)C=C1CC[C@@H]1[C@@H]2[C@@H](O)C[C@@]2(C)[C@H]1CC[C@]2(O)C(=O)COC(=O)CCC(=O)O | 128% (inactive) | 72.6 | 1 (inactive) | 7.52% (inactive) | 4.52% (inactive) | 0.99 (inactive) |  | -0.0223 (inactive) | 0.0033 (inactive) | 0.00204 (inactive) | -0.00342 (inactive) | -0.00445 (inactive) | -0.00218 (inactive) | -0.0173 (inactive) | -0.00108 (inactive) | -0.0167 (inactive) | -0.0235 (inactive) | 
C=CC[C@@H]1C=C(C)C[C@H](C)C[C@H](OC)[C@H]2O[C@@](O)(C(=O)C(=O)N3CCCC[C@H]3C(=O)O[C@H](/C(C)=C/[C@@H]3CC[C@@H](O)[C@H](OC)C3)[C@H](C)[C@@H](O)CC1=O)[C@H](C)C[C@@H]2OC | 77.5% (inactive) | 72.5 | 0.94 (inactive) | -1.19% (inactive) | 2.21% (inactive) | 0.92 (inactive) |  | -0.344 (active) | -0.0137 (inactive) | -0.629 (active) | 0.109 (active) | 0.0458 (inactive) | -0.067 (inactive) | 0.274 (active) | 0.123 (active) | 0.467 (active) | 0.00553 (inactive) | 
CO[C@H]1C=CO[C@@]2(C)Oc3c(C)c(O)c4c(O)c(c(C=NN5CCN(C6CCCC6)CC5)c(O)c4c3C2=O)NC(=O)C(C)=CC=C[C@H](C)[C@H](O)[C@@H](C)[C@@H](O)[C@@H](C)[C@H](OC(C)=O)[C@@H]1C | 21.3% (inactive) | 65.4 |  |  |  |  |  | 0.118 (active) | -0.0391 (inactive) | 0.0273 (inactive) | 0.177 (active) | 0.0556 (inactive) | -0.0706 (inactive) | 0.0996 (active) | 0.0465 (inactive) | 0.28 (active) | 0.00833 (inactive) | 
